Hit rate of the full screen: of about 400,000 compounds, about 13,000 (3.2%) were called active. Roughly 18% stayed inconclusive and do not appear here. The call rests on the fitted dose curve; in most records, active means well fitted cell-killing curve with a large enough effect; inconclusive means small, poorly fitted or top-dose-only effect, or effect the other way; inactive means flat fitted curve, though single readings scatter. The list comes from a sample in which actives are over-represented; it also holds similar structures and randomly drawn compounds. Where a call stands in place of a potency, no number is given.
Potency means the concentration at half of the fitted maximal effect.

The test can be described thus: qHTS assay for MDR1-selective chemotherapeutics: Primary screen using the drug-selected MDR subline cells KB-V1. Further: nearly all actives have a fitted effect of over 60% in size. The conditions noted are these: KB-V1 MDR cells viability, CellTiter-Glo, 72 h; series mostly up to 46.1 µM. From the text: A prime difficulty in effectively treating cancer is the development of cellular resistance to multiple structurally unrelated anticancer drugs, a phenomenon known as multidrug resistance (MDR). […] Numerous strategies to overcome P-gp-mediated MDR have been explored, including the design of drugs that evade recognition and efflux, and development of inhibitors to block efflux and restore drug accumulation. […] An alternative approach is to exploit resistance by identifying drugs that target MDR cells over the non-resistant parental cells from which they were selected. […] The development of MDR1-selective agents represents a new strategy for resolving multidrug resistance, as it remains a long-standing clinical challenge for cancer chemotherapy.
Our goal is to identify compounds that selectively kill P-gp-expressing MDR cells. We will identify MDR1-selective compounds by comparing toxicity of compounds in the screening library against parental, drug-naive (KB-3-1) adenocarcinoma cells as well as their drug-selected MDR sub-line (KB-V1). The differential toxicity of compounds against these two cell lines will be used to identify MDR1-selective compounds, whose cytotoxicity is potentiated, rather than diminished, by P-gp expression. This assay will be utilized to conduct a quantitative high-throughput screen (qHTS) in collaboration with the NIH Chemical Genomics Center to identify selective agents, and probe hits arising from the screen will be validated using secondary assays and characterized through a well-established follow-up research program. This screen was run against the entire NCGC library collection of about 400,000 compounds.
NIH Molecular Libraries Probe Production Network [MLPCN]
NIH Chemical Genomics Center [NCGC]
PI: Michael Gottesman, National Cancer Institute, NIH
Briefly, 5 microL of media containing either KB-V1 cells (columns 1-2, 4-48) are dispensed into Greiner white, treated solid-bottom 1536-well assay plates (media-only control is added to column 3). Compounds are then transferred via Kalypsys pin tool equipped with 1536-pin array (10 nL slotted pins, V&P Scientific, San Diego, CA). Following addition of compound, the plates are incubated at 37 degrees C for 72 hours. CellTiter-Glo (2.5 µL/well) is then added, and the plates are read in a ViewLux reader (Perkin-Elmer, clear luminescence filter, 1 second exposure, 1x binning) following a 10 minute incubation. All cells are dispensed in DMEM phenol-red free media containing 10% FBS.
Library plates were screened starting from the lowest and proceeding to the highest concentration. Vehicle-only plates, with DMSO being pin-transferred to columns 5-48, will be inserted uniformly at the beginning and the end of each library in order to monitor and record any shifts in the background, which can be affected by reagent dispensers or loss in enzyme activity over time. Screening data will be corrected, normalized, and concentration-effect relationships will be derived by using publicly-available NCGC, NCATS curve fitting algorithms (http://ncgc.nih.gov/pub/openhts).
Background: qHTS replaces the single test concentration by a dilution series.
For the molecule `COc1ccc(C)cc1S(=O)(=O)N1CCN(S(=O)(=O)c2cc(C(=O)O)ccc2C)CC1`, the Potency result is “inactive”. Under `Cc1nnc(NC(=O)Nc2ccc(Cl)c(Cl)c2)s1` stands 18.4 µM (active). Under `CCCS(=O)(=O)NC(=O)C1(C)CCCN(C(=O)c2cccs2)C1` (stereo not drawn) stands “inactive”; under `c1cc(-c2ccc3[nH]ccc3c2)n2ccnc2c1`, “inactive”. In the case of `COc1ccc(NC(=O)CN(C)C(=O)c2cc(C)oc2C)cc1`, the Potency entry was “inactive”.

Turning to `FC(F)(F)c1cccc(Nc2ncnc3ccccc23)c1`, the Potency was 18.4 µM (active). Under `O=C(Nn1cnc2ccccc2c1=O)c1ccccc1` stands “inactive”; under `O[C@@H]1C[C@H](c2ccccc2)N(Cc2cccs2)C[C@H]1n1cc(C2CC2)nn1`, “inactive”. Under `Cc1ccc(S(=O)(=O)N2CCN(c3ncnc4ccccc34)CC2)cc1` stands “inactive”; under `CSc1ccc(CNC(=O)C2(C)CCCN2C)cc1` (stereo not drawn), “inactive”.

Take `O=C(CN1CCCCC1)Nc1ccccc1C(=O)NC1CC1`: the Potency result is “inactive”. Under `Cc1ccc(-c2noc(CCC(=O)Nc3ccccc3N3CCN(C)CC3)n2)cc1` stands 20.6 µM (active). Under `Cc1cc(C)cc(NC(=O)CCS(=O)(=O)c2cc3c4c(c2)CCN4C(=O)CC3)c1` stands “inactive”; under `CC1(C(=O)NS(=O)(=O)c2cccc(OC(F)F)c2)CCN1C(=O)COc1ccc(Cl)cc1` (stereo not drawn), “inactive”. Under `CC(=O)NCCn1c(SCC(=O)Nc2ccc(C)cc2)nc2ccccc2c1=O` stands “inactive”; under `CC(=O)NC1=NN(C(C)=O)C(C)(CCS(=O)(=O)c2ccc(Cl)c(Cl)c2)S1` (stereo not drawn), “inactive”; under `CSC1=NN(c2ccccc2)CN(c2ccccc2)N1C`, “inactive”. In the case of `CCOc1ccc(S(=O)(=O)NCCC(=O)NNC(=O)c2ccc(F)cc2)cc1`, the Potency entry is “inactive”. For the molecule `CC(C)c1ccc(NC(=O)CN(C)S(=O)(=O)c2ccc3c(c2)c(=O)n(C)c(=O)n3C)cc1`, the Potency result is “inactive”. Under `Oc1c(C(c2ccc(F)cc2)N2CCN(Cc3ccccc3)CC2)sc2nc(-c3ccco3)nn12` (stereo not drawn) stands “inactive”. Take `COc1cccc(CNC(=O)c2ccc3c(Cl)c4c(nc3c2)CCCC4)c1`: the Potency entry was “inactive”. For `CC1(C(=O)O)CCN1C(=O)/C=C/c1ccccc1` (stereo not drawn) the value was “inactive”. Regarding `COc1cc(CNCc2ccc3c(c2)OCO3)c([N+](=O)[O-])cc1OC`, the Potency result was “inactive”. For `Cc1ccc(C(O)c2ncc(-c3ccccc3F)[nH]2)cc1F` (stereo not drawn), the Potency result was “inactive”. Take `O=C(Nc1cccc2ccccc12)c1[nH]c(-c2ccccc2)c2c1C(=O)N(C1CC1)C2=O`: the Potency entry is “inactive”.

On to `O=C(NOCc1ccccc1)c1cccc([N+](=O)[O-])c1`, for which the Potency entry is “inactive”. Under `CCN(CC)c1ccc(NC(=O)c2ccc(Cl)nc2)cc1` stands 4.61 µM (active); under `Cc1cc(NC(=O)c2cc(-c3cccs3)on2)nn1Cc1ccc(Cl)cc1`, 9.2 µM (active).

For `CCCCn1c(SCC(=O)NCC2CCCO2)nc2ccc(N3CCOCC3)cc2c1=O` (stereo not drawn), the Potency is 3.66 µM (active). As to `CCc1nc(N2CCN(C(C)=O)CC2)c2c3c(sc2n1)CCCC3`, the Potency entry is “inactive”.

As to `CC1(C(=O)NCC2CCOCC2)Cc2c(-c3cccc(C(N)=O)c3)ccnc2O1` (stereo not drawn), the Potency result was “inactive”.

Regarding `COc1cccc(CN(C)C(=O)CC[C@H]2O[C@@H](n3cnc4c(NC(=O)c5ccccc5)ncnc43)[C@H](O)[C@@H]2O)c1`, the Potency entry was “inactive”. On to `CCN(Cc1ccncc1)C(=S)Nc1ccccc1C`, for which the Potency result is “inactive”. Under `CCC(=O)NCc1cc(-c2nn(C)c(=O)c3ccccc23)ccc1OC` stands “inactive”. Take `CCCNC(=O)C1(C)CCCN(C(=O)c2cccc(OC(C)=O)c2C)C1` (stereo not drawn): the Potency entry was “inactive”. Take `O=C(c1cc(=O)c2ccccc2o1)N1CCN(c2ccccc2)CC1`: the Potency entry is “inactive”. For `OC(c1ccccc1)c1nc(-c2cnc3ccccc3c2)cs1` (stereo not drawn) the value was 16.4 µM (active); for `COC(=O)[C@]12CCCCC=C1N(Cc1ccco1)C(=O)[C@H](CC(=O)NCCCCc1ccccc1)C2`, “inactive”.

As to `CCN1CCN(c2ccc(/C=C/c3ccnc4ccccc34)cc2)CC1`, the Potency entry was “inactive”.

As to `COC(=O)C1=CN(c2c(C)cc(C)cc2C)C(N)=C(C#N)C1c1cccc(F)c1` (stereo not drawn), the Potency result was “inactive”. Under `COc1ccc(OC)c(C(=O)NC2CCCc3c2cnn3-c2cc(C)cc(C)c2)c1` (stereo not drawn) stands “inactive”; under `Clc1ccc(-n2nnnc2CN2CCCCC2)cc1Cl`, 13 µM (active). For the molecule `O=C(C[C@H]1C[C@H]2c3cc(NS(=O)(=O)c4ccc(F)cc4)ccc3O[C@H]2[C@H](CO)O1)NCc1cc(F)ccc1F`, the Potency result was “inactive”.

Regarding `CCCN1CCN(C(=O)CCCNC(=O)c2ccc(Cl)cc2)CC1`, the Potency entry was “inactive”. With `COC(=O)[C@]12CCCCC=C1N(Cc1ccc3c(c1)OCO3)C(=O)[C@H](CC(=O)NCc1cccs1)C2`, the Potency result is “inactive”. Regarding `CC(Oc1ccc2ccccc2c1)C(=O)NNC(=S)NC(=O)c1ccco1` (stereo not drawn), the Potency is 3.66 µM (active). As to `O=C(Cn1nnc(-c2ccccc2)n1)NC(=O)NC1CCCC1`, the Potency entry was “inactive”. For `CCCCc1nc2ccccc2c(NC(=O)CN2CCN(C)CC2)c1CCC`, the Potency is 8.2 µM (active).

The record behind these values is PubChem BioAssay AID1347076 (National Center for Advancing Translational Sciences (NCATS), 2019).
